From PubChem BioAssay (NCATS)
Several values for one entry are separate records, joined by “and”; a condition that tells them apart may be missing. Equal entries are not always repeated. Results filed as inconclusive are left out. Activity calls are given as the source filed them. Unless noted, calls come from the whole dose curve; as a rule, active = well fitted inhibition curve with a large enough effect; inconclusive = small, poorly fitted or top-dose-only effect; inactive = flat fitted curve, though single readings scatter.

Experiments:
[1] = Drug repurposing screens with cells derived from glioblastoma tumor samples (AID 1345199); conditions: GBM patient neurospheres viability, ATP luminescence, 48 h; note: % is set by controls: 0 for no effect and ±100 for the full control effect; nearly all actives have a fitted effect of over 40% in size
Method in brief: (§1)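 Primary testing used CD133+ neurospheres from four GBM patients, seven concentrations, 48 h exposure and ATP-based viability; confirmation added three slower-growing patient lines.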

astro = control astrocytes; assay: as above; conditions: viability, ATP luminescence, 48 h; series mostly up to 45.9 µM
Method in brief: as §1

[2] = biological target: Nuclear receptor subfamily 1 group I member 2 (Rattus norvegicus) (UniProt Q9R1A7); assay: qHTS assay for small molecule activators of the rat pregnane X receptor (rPXR) signaling pathway (AID 651751; call rule not given here; note: 0% is about no effect); conditions: rPXR reporter cells, luciferase (One-Glo), 24 h
[3] = qHTS assay for small molecule activators of the human pregnane X receptor (PXR) signaling pathway (AID 720659; call rule not given here; note: 0% is about no effect); conditions: DPX-2 HepG2 CYP3A4-luciferase, 24 h; series mostly up to 92.3 µM
[4] = at 45.9 µM (top of the series), tumour line B
[5] = at 45.9 µM (top of the series), tumour line D
[6] = at 46.1 µM (top of the series), tumour line C
[7] = at 46 µM (top of the series), tumour line A

Sequence of Nuclear receptor subfamily 1 group I member 2 (Rattus norvegicus) (Q9R1A7 whole entry, looked up): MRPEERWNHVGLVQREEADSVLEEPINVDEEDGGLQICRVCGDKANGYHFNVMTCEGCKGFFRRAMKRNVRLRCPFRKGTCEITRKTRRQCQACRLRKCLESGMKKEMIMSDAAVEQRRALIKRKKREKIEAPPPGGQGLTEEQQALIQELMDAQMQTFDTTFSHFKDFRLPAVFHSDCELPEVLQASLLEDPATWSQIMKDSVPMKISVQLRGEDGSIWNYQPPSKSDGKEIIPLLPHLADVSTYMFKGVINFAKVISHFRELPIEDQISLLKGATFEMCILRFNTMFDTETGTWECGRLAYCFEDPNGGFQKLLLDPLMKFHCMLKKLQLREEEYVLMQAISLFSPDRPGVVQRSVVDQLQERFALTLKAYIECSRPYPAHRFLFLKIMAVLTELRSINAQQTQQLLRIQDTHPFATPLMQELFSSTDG

CNC1(c2ccccc2Cl)CCCCC1=O (configuration not stated)
inactive: activity, negative = cell killing [1, 4] -12.1% and -12.4% | activity, negative = cell killing [1, 5] -13.4% and -12.7% | activity, negative = cell killing [1, 6] -5.45% | Potency (astro)

C[C@@H]1[C@@H]2Cc3ccc(O)cc3[C@@]1(C)CCN2CC1CC1
inactive: activity, negative = cell killing [1, 4] -1.24% | activity, negative = cell killing [1, 5] -18.9% | activity, negative = cell killing [1, 6] 6.7% | Potency (astro)

O=C1CN(O)C(c2ccccc2)=c2cc(Cl)ccc2=N1
inactive: activity, negative = cell killing [1, 4] -13.2% | activity, negative = cell killing [1, 5] -10.4% | activity, negative = cell killing [1, 6] -13.2% | Potency (astro)

CCOC(=O)c1ccccc1C(=O)OCC
inactive: activity, negative = cell killing [1, 4] -8.14% | activity, negative = cell killing [1, 5] -11.3% | activity, negative = cell killing [1, 7] -28.3% | activity, negative = cell killing [1, 6] 0.324% | Potency (astro) | max response [2] 2.54% and 6.22% and -3.04% | outcome [3]

[O]=[Cd]
inactive: activity, negative = cell killing [1, 4] -6.73% | activity, negative = cell killing [1, 5] 0.985% | activity, negative = cell killing [1, 7] -15% | activity, negative = cell killing [1, 6] -5.34% | Potency (astro) | max response [2] 0.17% | outcome [3]

O=c1[nH]cc(N(CCCl)CCCl)c(=O)[nH]1
inactive: activity, negative = cell killing [1, 4] -11% | activity, negative = cell killing [1, 5] -17.9% | activity, negative = cell killing [1, 6] -21.9% | Potency (astro)

c1ccc2sc(SNC3CCCCC3)nc2c1
inactive: activity, negative = cell killing [1, 4] -13.7% | activity, negative = cell killing [1, 5] -11.7% | activity, negative = cell killing [1, 6] -8.99% | Potency (astro)

O=C(NC(=O)c1c(F)cccc1F)Nc1ccc(Cl)c(Oc2ncc(C(F)(F)F)cc2Cl)c1
inactive: activity, negative = cell killing [1, 4] -0.522% | activity, negative = cell killing [1, 5] -21.9% | activity, negative = cell killing [1, 6] -19.8% | Potency (astro)

ClC(Cl)(Cl)Cl
inactive: activity, negative = cell killing [1, 4] -3.78% | activity, negative = cell killing [1, 5] 4.09% | activity, negative = cell killing [1, 7] -14.3% | activity, negative = cell killing [1, 6] -6.14% | Potency (astro) | outcome [3]

N#CC1(N2CCCCC2)CCCCC1
inactive: activity, negative = cell killing [1, 4] -11.3% | activity, negative = cell killing [1, 5] -14.5% | activity, negative = cell killing [1, 6] -18% | Potency (astro)

O=C(CCl)c1ccc(Oc2ccc(C(=O)CCl)cc2)cc1
inactive: activity, negative = cell killing [1, 4] -24.4% | activity, negative = cell killing [1, 5] -6.59% | activity, negative = cell killing [1, 6] -8.36% | Potency (astro)

O=c1[nH]c(=O)n(Cl)c(=O)n1Cl
inactive: activity, negative = cell killing [1, 4] -3.23% | activity, negative = cell killing [1, 5] -0.766% | activity, negative = cell killing [1, 7] -8.9% | activity, negative = cell killing [1, 6] 7.98% | Potency (astro) | max response [2] -4.63% | outcome [3]

CC(=O)O[C@H]1CC[C@H]2[C@@H]3CCC4=CC(=O)CCC4=C3C=C[C@]12C
inactive: activity, negative = cell killing [1, 4] -12.7% | activity, negative = cell killing [1, 5] -6.7% | activity, negative = cell killing [1, 6] -16.1% | Potency (astro)

NCC(O)c1cccc(O)c1 (configuration not stated)
inactive: activity, negative = cell killing [1, 4] -9.47% | activity, negative = cell killing [1, 5] -16.5% | activity, negative = cell killing [1, 6] -10.7% | Potency (astro)

C[C@]12CC[C@H]3[C@@H](CCC4=C(O)C(=O)CC[C@@H]43)[C@@H]1CC[C@@H]2OC(=O)CCC1CCCC1
inactive: activity, negative = cell killing [1, 4] -11.4% | activity, negative = cell killing [1, 5] -14.1% | activity, negative = cell killing [1, 6] -19.8% | Potency (astro)

CCCC(C)C1(CC)C(=O)NC(=O)NC1=O (configuration not stated)
inactive: activity, negative = cell killing [1, 4] -11.9% | activity, negative = cell killing [1, 5] 0.152% | activity, negative = cell killing [1, 6] -8.48% | Potency (astro)

OC[C@@H](O)[C@H]1O[C@@H]2O[C@H](C(Cl)(Cl)Cl)O[C@@H]2[C@H]1O
inactive: activity, negative = cell killing [1, 4] -1.98% | activity, negative = cell killing [1, 5] -2.86% | activity, negative = cell killing [1, 6] -11.5% | Potency (astro)

O=C(OCCN1CCCCC1)C(O)(c1ccccc1)c1ccccc1
inactive: activity, negative = cell killing [1, 4] -11.1% | activity, negative = cell killing [1, 5] -8.82% | activity, negative = cell killing [1, 6] -26.9% | Potency (astro)

O=C(CS(=O)C(c1ccccc1)c1ccccc1)NO (configuration not stated)
inactive: activity, negative = cell killing [1, 4] -1.04% | activity, negative = cell killing [1, 7] -19.6% | activity, negative = cell killing [1, 6] -22% | Potency (astro)

O=C(NCNC(=O)NC1C(=O)NC(=O)N1CO)NC1C(=O)NC(=O)N1CO (configuration not stated)
inactive: activity, negative = cell killing [1, 4] -11.9% | activity, negative = cell killing [1, 5] 3.73% | activity, negative = cell killing [1, 6] -7.65% | Potency (astro)

C=CCN(C1=NCCN1)c1c(Cl)cccc1Cl
inactive: activity, negative = cell killing [1, 4] -5.59% | activity, negative = cell killing [1, 5] -0.731% | activity, negative = cell killing [1, 6] -15.8% | Potency (astro)

CC[C@H]1[C@@H]2C[C@H]3[C@@H]4N(C)c5ccccc5[C@]45C[C@@H](C2[C@H]5O)N3[C@@H]1O (some centres not stated)
inactive: activity, negative = cell killing ([1]; at 20 µM (top of the series), tumour line C) 5.4% | activity, negative = cell killing ([1]; at 21.2 µM (top of the series), tumour line B) 2.75% | activity, negative = cell killing ([1]; at 21.2 µM (top of the series), tumour line D) 6.31% | Potency (astro)

CC(Cc1ccccc1)NC=O (configuration not stated)
inactive: activity, negative = cell killing [1, 4] -10.4% | activity, negative = cell killing [1, 5] 2.52% | activity, negative = cell killing [1, 6] -28.9% | Potency (astro)

CCN1C[C@]2(COC)[C@H](O)C[C@H](OC)[C@@]34[C@@H]5C[C@@]6(O)[C@H](OC(=O)c7ccccc7)[C@@H]5[C@@](OC(C)=O)([C@@H]([C@H](OC)[C@H]23)[C@@H]14)[C@@H](O)[C@@H]6OC
inactive: activity, negative = cell killing [1, 4] -6.48% | activity, negative = cell killing [1, 5] -4.25% | activity, negative = cell killing [1, 6] 8.16% | Potency (astro)
